The panel holds about 79,000 compounds, 15% with a hit somewhere; the sample as a whole holds those more often. Calls of active or inactive are those of the source. No stated cut-off is given here; in the data, active means growth inhibition above about 70%; inactive means the rest.
Assays:
[1] = NCI Yeast Anticancer Drug Screen. Data for the mec2-1 strain (AID 157); settings: S. cerevisiae mec2-1 strain, hits give high values
In short: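 Test agents were screened against the mec2-1 yeast strain, with defined DNA repair or cell cycle alteration. Growth was scored as inhibition against vehicle-only controls.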

[2] = NCI Yeast Anticancer Drug Screen. Data for the rad14 strain (AID 159);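 further: 0% = growth of vehicle-treated control cultures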; settings: S. cerevisiae rad14 strain growth inhibition, hits give high values
In short: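 Growth inhibition vs vehicle controls; genetically altered yeast strain (DNA damage repair defect) treated with test compounds.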

[3] = NCI Yeast Anticancer Drug Screen. Data for the sgs1 mgt1 strain (AID 161);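 further: 0% = growth of cultures given vehicle only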; settings: S. cerevisiae sgs1 mgt1 strain, hits give high values
In short: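 Test agents were incubated with a DNA-repair-mutant yeast strain. Growth was then read and compared against vehicle-treated controls.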

[4] = NCI Yeast Anticancer Drug Screen. Data for the CLN2oe strain (AID 163);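 further: 0% = growth of vehicle-only control cultures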; settings: S. cerevisiae CLN2oe strain, hits give high values
In short: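 Here, growth inhibition in a cell-cycle-altered yeast strain after compound exposure was quantified against vehicle control growth.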

[5] = NCI Yeast Anticancer Drug Screen. Data for the cln2 rad14 strain (AID 165);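 further: 0% = growth equal to vehicle treated cultures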; settings: S. cerevisiae cln2 rad14 strain, hits give high values
In short: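 Growth of compound-exposed yeast (cln2 rad14 genotype) measured and expressed as inhibition relative to vehicle.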

[6] = NCI Yeast Anticancer Drug Screen. Data for the bub3 strain (AID 167); settings: S. cerevisiae bub3 mutant strain, hits give high values
In short: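 Readout: yeast growth inhibition, expressed relative to vehicle-only wells. The test organism is a mutant strain from a panel with lesions in DNA repair or checkpoint genes.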

[7] = NCI Yeast Anticancer Drug Screen. Data for the wt2 strain (AID 169);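 further: 0% = growth of vehicle-treated yeast cultures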; settings: S. cerevisiae wt2 strain growth inhibition, hits give high values
In short: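 Genetically defined yeast strains from a DNA-repair/cell-cycle panel were used. Compound-exposed yeast growth was measured, and the inhibition was calculated relative to vehicle treatment.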

[8] = NCI Yeast Anticancer Drug Screen. Data for the mlh1 strain (AID 171);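 further: 0% = growth of vehicle-treated control cultures of the same strain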; settings: S. cerevisiae mlh1 strain growth inhibition, hits give high values
In short: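 Here the genetically defined yeast mutant is grown with each compound, and the extent to which its growth falls below that of vehicle-exposed cells is reported.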

[9] = NCI Yeast Anticancer Drug Screen. Data for the sgs1 strain (AID 173);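 further: 0% = growth of vehicle-only control cultures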; settings: S. cerevisiae sgs1 mutant, hits give high values
In short: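 Relative growth inhibition, referenced to vehicle, was determined in a yeast strain with a defined alteration affecting DNA damage repair or cell cycle control after compound exposure.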

[10] = NCI Yeast Anticancer Drug Screen. Data for the mlh1 rad18 strain (AID 175); settings: S. cerevisiae mlh1 rad18 strain growth inhibition, hits give high values
In short: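 In this whole-cell yeast screen, a strain with altered DNA damage repair is challenged with compound, and its growth is measured against matched vehicle-treated controls.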

[11] = NCI Yeast Anticancer Drug Screen. Data for the rad52 strain (AID 147);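 further: 0% = growth of vehicle-treated control cultures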; settings: S. cerevisiae rad52 mutant growth inhibition, hits give high values
In short: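 Measured: yeast growth inhibition. System: strain with a defined DNA damage repair alteration. Reference: vehicle-treated control cultures.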

[12] = NCI Yeast Anticancer Drug Screen. Data for the wt1 strain (AID 149);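 further: 0% = growth of vehicle-treated wt1 cultures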; settings: S. cerevisiae wt1 strain (SPY 50644) growth inhibition, hits give high values
In short: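 Growth inhibition read against vehicle controls after compound exposure of the wt1 yeast strain.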

[13] = NCI Yeast Anticancer Drug Screen. Data for the rad50EPP+ strain (AID 151);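 further: 0% = growth of vehicle-treated control cultures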; settings: S. cerevisiae rad50 mutant strain, hits give high values
In short: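 One strain with a rad50 alteration (rad50EPP+) was compound-treated, its growth then compared to that of vehicle controls.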

[14] = NCI Yeast Anticancer Drug Screen. Data for the mgt1 strain (AID 153); settings: S. cerevisiae mgt1 mutant growth inhibition, hits give high values
In short: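 After exposure of the mgt1 yeast mutant to compound, growth was measured and reported as inhibition compared with vehicle controls.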

[15] = NCI Yeast Anticancer Drug Screen. Data for the rad50 strain (AID 155);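 further: 0% = growth of vehicle-only cultures of the same strain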; settings: S. cerevisiae rad50 strain growth inhibition, hits give high values
In short: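 Readout: growth inhibition relative to vehicle-treated cultures. Compound exposure was carried out in a genetically defined yeast strain deficient in DNA damage repair.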

[16] = NCI Yeast Anticancer Drug Screen. Data for the rad18 strain (AID 177); settings: S. cerevisiae rad18 mutant growth inhibition, hits give high values
In short: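 Screen uses a yeast strain with a defined lesion in DNA damage repair; compound effect is read as loss of growth compared to untreated vehicle cultures.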

[17] = at 5.0 µM (retest, dose inferred, filed as 0.5)
[18] = at 50.0 µM (retest, dose inferred, filed as 5.0)

Measured: growth inhibition

COc1ccc(-c2cn(-c3ccc(I)cc3)c3ncnc(N)c23)cc1
inactive: [1]; [17] -6% | [1]; at 11.0 µM -5% | [1]; at 33.0 µM 0% | [1]; at 50.0 µM 1.7% | [1]; at 100.0 µM 1% | [2]; at 1.2 µM -5% | [2]; at 3.7 µM -8% | [2]; at 11.0 µM -12% | [2]; at 33.0 µM -8% | [2]; at 100.0 µM -1% | [3]; [17] 39% | [3]; at 50.0 µM -11.2% | [4]; at 1.2 µM -7% | [4]; at 3.7 µM -8% | [4]; at 11.0 µM -2% | [4]; at 33.0 µM 9% | [4]; at 100.0 µM 4% | [5]; [17] 4% | [5]; [18] 65% | [5]; at 50.0 µM -0.5% | [6]; at 1.2 µM -2% | [6]; at 3.7 µM -2% | [6]; [17] 12% | [6]; at 11.0 µM -3% | [6]; at 33.0 µM 0% | [6]; at 50.0 µM 13.2% | [6]; at 100.0 µM 0% | [7]; at 1.2 µM -4% | [7]; at 3.7 µM -8% | [7]; at 11.0 µM -10% | [7]; at 33.0 µM -8% | [7]; at 100.0 µM -8% | [8]; at 1.2 µM -2% | [8]; at 3.7 µM -5% | [8]; at 11.0 µM -5% | [8]; at 33.0 µM 10% | [8]; at 100.0 µM 9% | [9]; at 1.2 µM -4% | [9]; at 3.7 µM -5% | [9]; at 11.0 µM -3% | [9]; at 33.0 µM 26% | [9]; at 100.0 µM 29% | [10]; [17] 4% | [10]; [18] -17% | [10]; at 50.0 µM 14.2%
active: [1]; [18] 78% | [3]; [18] 82% | [6]; [18] 72%

O=C(COC(=O)c1cc(O)c(O)c(O)c1)c1ccc(-c2ccccc2)cc1
active: [11]; at 100.0 µM 96% | [12]; at 100.0 µM 97% | [13]; at 33.0 µM 91% | [13]; at 100.0 µM 96% | [15]; [18] 94% | [15]; at 100.0 µM 95% | [1]; [18] 95% | [1]; at 100.0 µM 97% | [2]; at 100.0 µM 95% | [3]; [18] 98% | [4]; at 100.0 µM 83% | [6]; [18] 97% | [6]; at 100.0 µM 97% | [7]; at 100.0 µM 95% | [8]; at 100.0 µM 95% | [9]; at 100.0 µM 97% | [10]; [18] 97% | [16]; at 100.0 µM 95%
inactive: [11]; at 1.2 µM -2% | [11]; at 3.7 µM 2% | [11]; at 11.0 µM 8% | [11]; at 33.0 µM 38% | [12]; at 1.2 µM -3% | [12]; at 3.7 µM -3% | [12]; at 11.0 µM -2% | [12]; at 33.0 µM 10% | [13]; at 1.2 µM 6% | [13]; at 3.7 µM 21% | [13]; at 11.0 µM 47% | [14]; at 1.2 µM -1% | [14]; at 3.7 µM -1% | [14]; at 11.0 µM 0% | [14]; at 33.0 µM 46% | [14]; at 100.0 µM 39% | [15]; at 1.2 µM -1% | [15]; at 3.7 µM 1% | [15]; [17] -16% | [15]; at 11.0 µM 11% | [15]; at 33.0 µM 42% | [15]; at 50.0 µM 45.9% | [1]; at 1.2 µM -3% | [1]; at 3.7 µM -3% | [1]; [17] 6% | [1]; at 11.0 µM 3% | [1]; at 33.0 µM 34% | [1]; at 50.0 µM 30.4% | [2]; at 1.2 µM 1% | [2]; at 3.7 µM 1% | [2]; at 11.0 µM 9% | [2]; at 33.0 µM 44% | [3]; [17] 7% | [3]; at 50.0 µM 60.9% | [4]; at 1.2 µM -6% | [4]; at 3.7 µM -9% | [4]; at 11.0 µM -11% | [4]; at 33.0 µM -1% | [5]; [17] -84% | [5]; [18] -12% | [5]; at 50.0 µM 0.6% | [6]; at 1.2 µM -4% | [6]; at 3.7 µM -3% | [6]; [17] 3% | [6]; at 11.0 µM -3% | [6]; at 33.0 µM 21% | [6]; at 50.0 µM 59.2% | [7]; at 1.2 µM -3% | [7]; at 3.7 µM -5% | [7]; at 11.0 µM -4% | [7]; at 33.0 µM 66% | [8]; at 1.2 µM -3% | [8]; at 3.7 µM 0% | [8]; at 11.0 µM 4% | [8]; at 33.0 µM 57% | [9]; at 1.2 µM -1% | [9]; at 3.7 µM 1% | [9]; at 11.0 µM 11% | [9]; at 33.0 µM 63% | [10]; [17] 19% | [10]; at 50.0 µM 40.2% | [16]; at 1.2 µM -1% | [16]; at 3.7 µM 2% | [16]; at 11.0 µM 12% | [16]; at 33.0 µM 58%

O=C(O)CNc1ccc(Cl)c(Cl)c1
active: [11]; at 33.0 µM 77% | [11]; at 100.0 µM 98% | [12]; at 100.0 µM 98% | [14]; at 100.0 µM 99% | [15]; at 33.0 µM 75% | [15]; at 50.0 µM 78.2% | [15]; at 100.0 µM 98% | [1]; at 100.0 µM 99% | [2]; at 100.0 µM 98% | [4]; at 100.0 µM 98% | [5]; at 50.0 µM 84.2% | [6]; at 50.0 µM 87.3% | [6]; at 100.0 µM 98% | [7]; at 33.0 µM 78% | [7]; at 100.0 µM 99% | [8]; at 33.0 µM 71% | [8]; at 100.0 µM 99% | [9]; at 33.0 µM 74% | [9]; at 100.0 µM 98% | [10]; [18] 76% | [10]; at 50.0 µM 89.2% | [16]; at 33.0 µM 76% | [16]; at 100.0 µM 98%
inactive: [11]; at 1.2 µM -2% | [11]; at 3.7 µM 0% | [11]; at 11.0 µM 14% | [12]; at 1.2 µM -3% | [12]; at 3.7 µM -6% | [12]; at 11.0 µM -6% | [12]; at 33.0 µM 25% | [13]; at 1.2 µM -2% | [13]; at 3.7 µM 1% | [13]; at 11.0 µM 6% | [13]; at 33.0 µM 22% | [13]; at 100.0 µM 43% | [14]; at 1.2 µM -2% | [14]; at 3.7 µM -4% | [14]; at 11.0 µM -6% | [14]; at 33.0 µM 32% | [15]; at 1.2 µM -2% | [15]; at 3.7 µM 6% | [15]; [17] -7% | [15]; at 11.0 µM 13% | [15]; [18] 18% | [1]; at 1.2 µM -10% | [1]; at 3.7 µM -1% | [1]; [17] -7% | [1]; at 11.0 µM -8% | [1]; at 33.0 µM 38% | [1]; [18] 30% | [1]; at 50.0 µM 57.2% | [2]; at 1.2 µM -6% | [2]; at 3.7 µM -7% | [2]; at 11.0 µM -7% | [2]; at 33.0 µM 48% | [3]; [17] -6% | [3]; [18] 22% | [3]; at 50.0 µM 38.4% | [4]; at 1.2 µM -4% | [4]; at 3.7 µM -1% | [4]; at 11.0 µM 0% | [4]; at 33.0 µM 58% | [5]; [17] 10% | [5]; [18] 1% | [6]; at 1.2 µM -9% | [6]; at 3.7 µM -12% | [6]; [17] -8% | [6]; at 11.0 µM 5% | [6]; at 33.0 µM 67% | [6]; [18] 17% | [7]; at 1.2 µM -5% | [7]; at 3.7 µM -5% | [7]; at 11.0 µM -6% | [8]; at 1.2 µM -2% | [8]; at 3.7 µM 1% | [8]; at 11.0 µM 2% | [9]; at 1.2 µM -3% | [9]; at 3.7 µM -5% | [9]; at 11.0 µM 4% | [10]; [17] -16% | [16]; at 1.2 µM -2% | [16]; at 3.7 µM -4% | [16]; at 11.0 µM 2%

Source: PubChem BioAssay (NCI)
